The values that follow come from PubChem BioAssay (NCI).

This is part of a sample that, as a whole, favours compounds with a hit. Of some 83,000 tested, about 20% had one in any assay.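 Activity criterion: percent growth below 10, measured after cells in 96-well plates were exposed to a single compound concentration for 48 hours.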 Activity calls are given as the source filed them.

The assay relates to HL-60(TB) leukemia. Briefly: NCI-60 one-dose screen, 48 h (100 = growth as untreated, 0 = no growth, -100 = all killed). As to conditions: 10 µM unless noted.
With `CC(=O)O[C@]1(C(C)=O)CC[C@H]2[C@@H]3C=C(Cl)C4=CC(=O)CC[C@]4(C)[C@H]3CC[C@@]21C`, the growth was 104% (inactive).

For `Cn1c(=O)c2c(nc(Br)n2CCC(=O)Nc2ccc(F)cc2)n(C)c1=O`, the growth was 91.8% (inactive).

For `O=C(NC(=S)N1CC=CCC1)c1ccccc1`, the growth is 125% (inactive).

Consider `NC(CSC(c1ccccc1)(c1ccccc1)c1ccc2c(c1)OCO2)C(=O)O` (stereo not given), for which the growth was -26.2% (active).

For `Clc1ccc(-c2nc(-c3cccs3)no2)cc1`, the growth is 108% (inactive).

On to `COc1cc(C2=NN(C(C)=O)C(c3ccc(OC(C)=O)cc3OC(C)=O)O2)c(OC(C)=O)c2ccccc12` (stereo not given), for which the growth is -17.9% (active).

As for `O=C1C(=O)c2ccccc2C(O)=C1CCCc1ccc(Oc2ccccc2)cc1`, the growth is 44.3% (inactive).

On to `OCCNc1nc(NCCO)nc(Nc2ccc(C3=NN(c4cc(Cl)cc(Cl)c4)C(c4ccc(Cl)cc4)C3)cc2)n1` (stereo not given), for which the growth is 13.7% (inactive).

Turning to `Clc1ccc(Cc2nc3ccccc3s2)cc1`, the growth is 98.6% (inactive).

`CCCn1c2cc(OCc3cn(-c4ccc(Br)cc4)nn3)ccc2c2ccnc(C)c21`: the growth is -61.3% (active).

`C[C@]12CC[C@@H]3c4cc(OC(F)F)c(O)cc4CC[C@H]3[C@@H]1CC[C@@H]2OS(N)(=O)=O`: the growth was 7.66% (active).

With `CC(=O)OC[C@]12CCC(C)(C)C=C1[C@H]1CC[C@@H]3[C@@]4(C)CCCNC(C)(C)[C@@H]4CC[C@@]3(C)[C@]1(C)CC2`, the growth is 0.652% (active).

As for `COc1cc2c(cc1OC(C)=O)C(=O)CCCC2`, the growth was 143% (inactive).

On to `N#CC1=C(/N=C/c2ccccc2)Oc2c(ccc3ccccc23)C1c1ccc([N+](=O)[O-])cc1` (stereo not given), for which the growth was 99.1% (inactive).

Take `CCCCCCNC(=O)Oc1ccc(/C(=C(\C)c2ccc(Cl)cc2)c2ccc(OCCCN(C)C)cc2)cc1`: the growth is 62.9% (inactive).

Regarding `O=C(CC1(O)C(=O)Nc2ccc(Br)cc21)c1ccc(Cl)cc1` (stereo not given), the growth is 80.1% (inactive).

Turning to `CCOc1cccc(/C=N/NC(=O)c2ccc(Nc3ccnc(C(F)(F)F)c3)cc2)c1O`, the growth was 37.7% (inactive).

Turning to `CN1C[C@@H](c2ccc(Cl)cc2)[C@]2(NC(=S)N(c3ccccc3)C2=O)[C@@]12C(=O)NC1C=CC(Br)=C[C@H]12` (stereo not given in full), the growth is 40.2% (inactive).

`COc1ccc(-c2nc3c(c(-c4ccc(Cl)cc4)nn3-c3ccccc3)c(-c3ccc(O)cc3)c2C#N)cc1`: the growth is 22.7% (inactive).

For the compound `CC12CC3CC1C(C(=O)O2)C3C(=O)O` (stereo not given), the growth is 95.6% (inactive).

In the case of `Cn1c(=O)c2c(-c3ccccc3F)n(-c3ccc4c(c3)OCO4)cc2n(C)c1=O`, the growth was 90.2% (inactive).

Take `Cc1csc(-c2ccc3c(c2)COC3(CCCN(C)C)c2ccc(F)cc2)c1` (stereo not given): the growth was -47.9% (active).

Regarding `Nc1ncnc2[nH]c(=O)[nH]c12`, the growth is 140% (inactive).

As for `COc1ccc(C(=O)NC(=O)Nc2ccc3c(c2)NC(=O)/C3=C\c2[nH]c(C)c(C(=O)O)c2C)cc1`, the growth was 95.2% (inactive).

As to `CCOc1ccc(NC(=O)c2ccoc2COc2ccccc2)cc1`, the growth was 100% (inactive).

For `O=c1c2cc(Cl)ccc2oc2ccc(OCCCCCN3CCCCC3)cc12`, the growth is 38.5% (inactive).

As for `C=C(C=O)[C@@H]1CC=C(C=O)CC1`, the growth is -33.2% (active).

Consider `CNC(=O)c1cc(Oc2ccc(NC(=O)Nc3ccc(Cl)c(C(C)(C)C)c3)c(F)c2)ccn1`, for which the growth is 46.7% (inactive).

For the compound `COc1cc(C(=O)NC(=S)Nc2ccc3ccccc3c2)cc(OC)c1OC`, the growth was 97.1% (inactive).

Turning to `CC(=O)Oc1cc2cnc3c4cc(OC(C)=O)c(OC(C)=O)cc4ccc3c2cc1OC(C)=O`, the growth was -2.79% (active).

Turning to `CCOC(=O)c1cc(-c2ccc(OC)cc2)[nH]c1NNC(=O)CCOC`, the growth was 90.8% (inactive).

On to `COc1cc(/C=C/C(=O)c2ccc(Cl)cc2)ccc1OS(=O)(=O)c1ccc(C)cc1`, for which the growth was 75.2% (inactive).

As to `CN(C)CCCSc1ccccc1NC1=C(Cl)C(=O)C(Nc2ccccc2SCCCN(C)C)=C(Cl)C1=O`, the growth was -34.8% (active).

Consider `C=CCOc1cccc(/C=C/C(=O)c2sc(Nc3cccnc3)nc2C)c1`, for which the growth was 43.3% (inactive).

`O=C(/C=C/c1cccc(Cl)c1Cl)Nc1ncc(Cc2ccccc2Cl)s1`: the growth was -3.06% (active).

Turning to `CCCCCCCCCCCCCCCCCCNC(=O)[C@H]1CSC(c2ccc(OC)cc2O)N1` (stereo not given in full), the growth is 34.4% (inactive).

Consider `Fc1ccc2c(-c3cncn3CCc3ccccc3)c[nH]c2c1`, for which the growth was 85.8% (inactive).

As for `CCCCc1ccc(N=Nc2ccc(OCC[N+](C)(C)C)cc2)cc1`, the growth was 25.2% (inactive).

`CCOC(=O)c1c(C)nc2ccccc2c1/C=C/c1ccc(F)cc1`: the growth is 85.7% (inactive).

Regarding `C/C(Cc1ccc(Cl)cc1)=C(\c1ccc(OCCCN(C)C)cc1)c1ccc(OC(=O)Cc2ccccc2)cc1`, the growth is 88.7% (inactive).
